This note sets out measurements from PubChem BioAssay (Tox21).

Test [1] in a line: qHTS assay to identify small molecule antagonists of the estrogen receptor alpha (ER-alpha) signaling pathway using the BG1 cell line in the presence of 0.1 nM 17-beta-estradiol - cell viability counter screen (AID 1259241). Further: nearly all actives have a fitted effect of over 40% in size. An outline of the steps:
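The cell line endogenously expresses full-length ER-alpha and carries four EREs driving luciferase. Cells are cultured 5 days hormone-free, treated 22 hr with compounds and 0.1 nM estradiol, then viability is read by fluorescence.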

Test [2] concerns the target Estrogen receptor (Homo sapiens) (UniProt P03372). As to the kind of experiment: qHTS assay to identify small molecule antagonists of the estrogen receptor alpha (ER-alpha) signaling pathway using the BG1 cell line in the presence of 0.1 nM 17-beta-estradiol (AID 1259244). Further: nearly all actives have a fitted effect of over 50% in size. In outline:
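VM7Luc4E2; 4xERE-luciferase; 0.1 nM E2 final; 22 h co-incubation, 37C; ONE-Glo luminescence after 30 min at room temperature.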
Background: In qHTS, concentration-response curves come from the screen itself.

Test [3] can be described thus: qHTS assay to identify small molecule HDAC inhibitors (AID 1259364). Further: potency means the concentration at half of the fitted maximal effect.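 Further: wild-type HCT-116 cells with endogenous class I/II HDAC activity; nearly all actives have a fitted effect of over 45% in size.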 An outline of the steps:
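Relative class I and II HDAC activity is taken from the luminogenic signal in HCT-116 cells, with compound exposure 2 hr and reagent development 30 min at room temperature.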

The nature of test [4]: qHTS assay to identify small molecule HDAC inhibitors - cell viability counter screen (AID 1259365). Further: series mostly up to about 92 µM; nearly all actives have a fitted effect of over 50% in size. In outline: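 Viability readout: CellTiter-Glo luminescence. Wild-type HCT-116 cells, 2hr compound treatment following overnight attachment at 37 C.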
A short description of test [5]: qHTS assay to identify small molecule agonists of the sonic hedgehog signaling (Shh) pathway - cell viability counter screen (AID 1259366). Further: nearly all actives have a fitted effect of over 50% in size. Further: potency means the concentration at half of the fitted maximal effect. In outline: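 Viability measured fluorometrically (CellTiter-Fluor, 1hr, 37C) in 3T3 Gli1-Luc reporter cells after 23hr compound exposure within a 24hr incubation at 37C/5% CO2.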
The nature of test [6]: qHTS assay to identify small molecule antagonists of the sonic hedgehog signaling (Shh) pathway - cell viability counter screen (AID 1259367). Further: nearly all actives have a fitted effect of over 55% in size. Further: potency means the concentration at half of the fitted maximal effect. An outline of the steps: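 NIH/3T3-derived Gli1-Luc reporter cells, 2,000/well, plated 4 hr before compound addition, then stimulated with conditioned medium for 24 hr at 37C. Viability measured in the same wells by CellTiter-Fluor fluorescence, reagent added at 23 hr for 1 hr.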

Test [7] can be described thus: qHTS assay to identify small molecule agonists of the sonic hedgehog signaling (Shh) pathway (AID 1259368; calls by dose curve; further: nearly all actives have a fitted effect of over 15% in size; further: potency means the concentration at half of the fitted maximal effect). In outline:
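Mouse fibroblast (NIH/3T3) reporter cells with stably integrated Gli1-Luc were treated 24 hr with compound; firefly luciferase luminescence served as the read-out.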

The nature of test [8]: qHTS assay to identify small molecule antagonists of the sonic hedgehog signaling (Shh) pathway (AID 1259369; calls by dose curve; further: nearly all actives have a fitted effect of over 45% in size). An outline of the steps: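 Conditioned medium drives Shh signalling in 3T3Gli1-Luc cells; compounds in DMSO co-applied, 24hr at 37 C, then luciferase luminescence.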
In test [9] the target is Estrogen receptor beta (Homo sapiens) (UniProt Q92731). As to the kind of experiment: qHTS assay to identify small molecule agonists of the estrogen receptor beta (ER-beta) signaling pathway (AID 1259377; active means well fitted activation curve with a large enough effect in the signal ratio in the repeat runs, not every such curve was filed as active; the % refers to the signal ratio). In outline:
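A UAS-controlled beta-lactamase reporter in ER-beta-UAS-bla HEK293T cells reports receptor activation. Compounds act for 16 hr at 37C in 2% charcoal-stripped serum, and a FRET substrate is read by fluorescence after 2 hours.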

Test [10] is described as follows: qHTS assay to identify small molecule agonists of the androgen receptor (AR) signaling pathway in the presence of an antagonist - cell viability counter screen (AID 1259379). Further: nearly all actives have a fitted effect of over 25% in size. Further: potency means the concentration at half of the fitted maximal effect. In outline: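 A CellTiter-Fluor read-out measured viability of MDA-kb2 reporter cells (MMTV promoter with AR and GR response elements). Treatment: nilutamide 3.0uM final with compounds at 15 concentrations, 16 hr, 37C, 0% CO2.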

A short description of test [11]: qHTS assay to identify small molecule agonists of the estrogen receptor beta (ER-beta) signaling pathway - cell viability counter screen (AID 1259380). Further: nearly all actives have a fitted effect of over 30% in size. Further: potency means the concentration at half of the fitted maximal effect. In outline:
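Cells used were ER-beta-UAS-bla HEK293T in medium with 2% charcoal-stripped FBS. They were treated for 16 hr at 37C. Viability came from CellTiter-Glo luminescence.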

The nature of test [12]: qHTS assay to identify small molecule antagonists of the estrogen receptor beta (ER-beta) signaling pathway - cell viability counter screen (AID 1259382). Further: series mostly up to about 92 µM; nearly all actives have a fitted effect of over 55% in size. In outline: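 Agonist-stimulated (1nM E2) ER-beta-UAS-bla HEK293T cells are incubated with library compounds for 16 hr at 37C. Cell viability is then assessed in the reporter-assay wells by adding CellTiter-Glo and reading luminescence after 30 min.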

For test [13], the target named is Estrogen receptor (Homo sapiens) (UniProt P03372). Description: qHTS assay to identify small molecule agonists of the estrogen receptor alpha (ER-alpha) signaling pathway in the presence of an antagonist (AID 1259383; calls by dose curve; further: top concentration of the series differs between compounds; nearly all actives have a fitted effect of over 15% in size). An outline of the steps:
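Using VM7Luc4E2 cells seeded 24hr before treatment, antagonist ICI-182,780 (10.0nM final) was added, followed by compounds at 15 concentrations. Plates incubated 22hr; ONE-Glo luminescence quantified reporter activity.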

Test [14] can be described thus: qHTS assay to identify small molecule agonists or antagonists of the thyroid stimulating hormone receptor (TSHR) signaling pathway - wild type cell line counter screen (AID 1259384; calls by dose curve). An outline of the steps:
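Wild-type Hek293 cells, 800/well, 18 h at 37C, then compound with Ro20-1724 for 30 min RT. cAMP by HTRF (cAMP-d2/anti-cAMP cryptate), 1 h RT, fluorescence read. 15 concentrations, triplicates.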

Test [15] concerns the target Thyrotropin receptor (Homo sapiens) (UniProt P16473). As to the kind of experiment: qHTS assay to identify small molecule antagonists of the thyroid stimulating hormone receptor (TSHR) signaling pathway (AID 1259385; calls by dose curve; further: nearly all actives have a fitted effect of over 20% in size). An outline of the steps:
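TSHR-HEK293 cells (800/well) plated 18 h, then compounds with Ro20-1724 and TSH at 1.5 ng/mL final, 30 min at room temperature. cAMP quantified by HTRF (cAMP-d2/anti-cAMP-cryptate, 1 h); 15 concentrations in triplicate.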

The nature of test [16]: qHTS assay to identify small molecule agonists of the estrogen receptor alpha (ER-alpha) signaling pathway in the presence of an antagonist - cell viability counter screen (AID 1259386).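 Further: cells exposed to compounds for 22 h at 37 °C before the viability read; nearly all actives have a fitted effect of over 30% in size.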 Further: potency means the concentration at half of the fitted maximal effect. An outline of the steps: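 ICI-182,780 at 10.0nM final accompanies the compound titration (15 concentrations, 22hr, 37C) on VM7Luc4E2 cells. The CellTiter-Fluor fluorescence readout runs in the same wells as the luciferase assay.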

The target in test [17] is Estrogen receptor beta (Homo sapiens) (UniProt Q92731). As to the kind of experiment: qHTS assay to identify small molecule antagonists of the estrogen receptor beta (ER-beta) signaling pathway (AID 1259378; active means well fitted inhibition curve with a large enough effect in the signal ratio in the repeat runs, not every such curve was filed as active; the % refers to the signal ratio). In outline:
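ER-beta-UAS-bla HEK293T cells in 2% charcoal-stripped FBS medium treated with compound plus 1nM final 17-beta-estradiol for 16 hr at 37C. Beta-lactamase reporter read by FRET substrate fluorescence after 2 hours at room temperature.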

The nature of test [18]: qHTS assay to identify small molecule phospholipidosis (PLD) inducers (AID 1259344; active means well fitted curve in the direction sought with a large enough effect; an effect the other way counts as inactive or inconclusive). In outline:
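HepG2 cells, 900/well, treated with compound plus LipidTOX Red for 24 h at 37 C; amiodarone positive and DMSO negative controls. Fixed with paraformaldehyde/Hoechst, then high-content imaging scored LipidTOX pit count and integrated intensity per well and per cell.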

Several values for one entry are separate records, joined by “and”; a condition that tells them apart may be missing. Equal entries are not always repeated. Results filed as inconclusive are left out. Activity calls are given as the source filed them. Unless noted, the call rests on the fitted dose curve; in most records, active means well fitted curve in the direction sought with a large enough effect in the repeat runs; inconclusive means weak or mixed curves; inactive means no such curve, though single readings can be large; an effect the other way counts as inactive or inconclusive.

Estrogen receptor beta (Homo sapiens), sequence (Q92731 whole entry, looked up): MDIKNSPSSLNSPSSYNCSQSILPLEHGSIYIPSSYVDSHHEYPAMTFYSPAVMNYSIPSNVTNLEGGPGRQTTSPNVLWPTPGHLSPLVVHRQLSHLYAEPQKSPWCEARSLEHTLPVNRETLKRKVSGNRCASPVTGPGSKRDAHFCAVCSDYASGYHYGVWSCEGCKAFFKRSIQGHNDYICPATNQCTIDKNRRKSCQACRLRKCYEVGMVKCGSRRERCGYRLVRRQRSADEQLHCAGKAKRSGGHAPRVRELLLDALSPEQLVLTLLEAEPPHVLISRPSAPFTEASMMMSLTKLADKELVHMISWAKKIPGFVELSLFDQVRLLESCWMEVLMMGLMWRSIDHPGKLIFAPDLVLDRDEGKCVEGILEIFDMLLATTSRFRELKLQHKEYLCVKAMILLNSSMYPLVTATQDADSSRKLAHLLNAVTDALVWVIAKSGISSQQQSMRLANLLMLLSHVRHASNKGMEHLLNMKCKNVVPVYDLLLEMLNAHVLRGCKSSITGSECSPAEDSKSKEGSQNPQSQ
Estrogen receptor (Homo sapiens), sequence (P03372 whole entry, looked up): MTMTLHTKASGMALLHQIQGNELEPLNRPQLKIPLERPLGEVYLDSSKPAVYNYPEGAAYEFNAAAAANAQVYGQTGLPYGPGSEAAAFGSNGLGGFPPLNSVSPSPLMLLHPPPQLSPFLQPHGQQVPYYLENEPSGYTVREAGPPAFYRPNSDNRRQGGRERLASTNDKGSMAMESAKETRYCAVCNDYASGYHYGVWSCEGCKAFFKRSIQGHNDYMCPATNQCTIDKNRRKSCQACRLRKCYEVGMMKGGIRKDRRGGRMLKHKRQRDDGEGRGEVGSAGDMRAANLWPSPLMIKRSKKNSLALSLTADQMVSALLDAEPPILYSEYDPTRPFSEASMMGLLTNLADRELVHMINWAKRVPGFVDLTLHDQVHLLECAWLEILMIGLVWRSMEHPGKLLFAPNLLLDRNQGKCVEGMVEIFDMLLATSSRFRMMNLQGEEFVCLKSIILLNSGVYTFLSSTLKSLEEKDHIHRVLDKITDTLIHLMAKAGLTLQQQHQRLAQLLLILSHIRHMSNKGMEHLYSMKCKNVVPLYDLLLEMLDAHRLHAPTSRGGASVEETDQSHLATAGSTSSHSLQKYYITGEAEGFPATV
Thyrotropin receptor (Homo sapiens), sequence (P16473 whole entry, looked up): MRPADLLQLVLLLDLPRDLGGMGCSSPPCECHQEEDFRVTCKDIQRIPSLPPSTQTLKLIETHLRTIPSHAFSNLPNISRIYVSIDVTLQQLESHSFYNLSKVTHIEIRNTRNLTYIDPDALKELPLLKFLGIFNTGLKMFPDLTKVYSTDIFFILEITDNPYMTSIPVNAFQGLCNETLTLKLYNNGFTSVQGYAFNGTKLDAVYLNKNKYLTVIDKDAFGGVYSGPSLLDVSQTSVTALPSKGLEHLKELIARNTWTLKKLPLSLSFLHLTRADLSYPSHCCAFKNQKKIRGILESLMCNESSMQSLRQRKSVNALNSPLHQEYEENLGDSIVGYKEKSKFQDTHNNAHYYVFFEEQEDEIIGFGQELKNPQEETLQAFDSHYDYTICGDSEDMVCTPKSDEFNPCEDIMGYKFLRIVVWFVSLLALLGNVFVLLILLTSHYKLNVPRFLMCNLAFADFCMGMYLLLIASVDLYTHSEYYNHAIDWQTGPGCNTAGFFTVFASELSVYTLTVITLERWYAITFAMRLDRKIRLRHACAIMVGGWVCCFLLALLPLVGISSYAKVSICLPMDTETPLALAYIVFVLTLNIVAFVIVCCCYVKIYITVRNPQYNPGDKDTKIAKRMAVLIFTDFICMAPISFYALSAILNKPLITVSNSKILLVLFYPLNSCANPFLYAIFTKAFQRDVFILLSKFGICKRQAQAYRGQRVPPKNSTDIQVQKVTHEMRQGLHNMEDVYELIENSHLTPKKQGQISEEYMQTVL

`CCc1cccc(O)c1`: the Potency entry in test [1], in test [2], in test [3], in [4], in [5] and in test [6] was “inactive” in each case. Besides, the Potency result in test [7], in test [8], in test [9], in [10], in [11] and in test [12] was “inactive” throughout. The Potency entry in [13], in test [14], in test [15] and in [16] was “inactive” in each case.

On to `CC(O)CNCC(C)O` (centres undefined), for which the Potency result in test [1], in test [2], in [3], in test [4], in test [5] and in test [6] was “inactive” each time. For the same molecule, the Potency result in [7], in [8], in test [10], in test [11], in test [12] and in test [13] was “inactive” throughout. Further, the Potency result in [14], in test [15] and in test [16] was “inactive” throughout.

Take `CC/C(C)=N/O`: the Potency entry in [1], in test [3], in test [4], in test [5], in [6] and in test [7] was “inactive” in each case. Moreover, the Potency entry in [8], in test [9], in test [10], in [11], in test [12] and in test [14] was “inactive” throughout. The Potency entry in [15] and in [16] was “inactive” each time.

With `C=C1C[C@]23C[C@@]1(O)CC[C@H]2[C@@]12C=C[C@H](O)[C@@](C)(C(=O)O1)[C@H]2[C@@H]3C(=O)O`, the Potency result in [1], in test [3], in test [4], in test [5], in [6] and in test [7] was “inactive” throughout. The Potency result in [8], in [10], in test [11], in test [12], in [14] and in [15] was “inactive” each time. Besides, the Potency entry in test [16] was “inactive”.

With `Nc1cccc(C(F)(F)F)c1`, the Potency result in test [1], in test [2], in [3], in test [5], in [6] and in [7] was “inactive” in each case. Besides, the Potency entry in [8], in [9], in [17], in [10], in [11] and in test [12] was “inactive” in each case. Also, the Potency result in [13], in [14], in [15] and in test [16] was “inactive” in each case.

Take `COc1cc(NC(=O)CC(C)=O)c(OC)cc1Cl`: the Potency result in test [1], in test [2], in [3], in test [5], in [6] and in [7] was “inactive” in each case. The Potency result in [8], in test [9], in test [10], in [11], in test [12] and in test [13] was “inactive” throughout. Besides, the Potency entry in test [14], in test [15] and in test [16] was “inactive” throughout.

With `CCn1cc(C(=O)O)c(=O)c2cc3c(cc21)OCO3`, the Potency entry in test [1], in test [3], in [4], in [5], in test [6] and in test [7] was “inactive” in each case. Further, the Potency result in [8], in [10], in [11], in test [12], in [14] and in [15] was “inactive” each time. Further, the Potency result in [16] is “inactive”. Moreover, the call in test [18] was inactive.

As to `c1cnc2c(c1)ccc1cccnc12`, the Potency in test [3] is 19.5 µM (active) and 24.3 µM (active) and 27.3 µM (active); in test [5], 24.6 µM (active); in test [6] it was 13.8 µM (active) and 68.6 µM (active) and 43.3 µM (active); in test [7], 3.09 µM (active) and 24.3 µM (active) and 21.7 µM (active); in test [10], 15.5 µM (active) and 30.6 µM (active) and 21.7 µM (active); in test [11], 2.43 µM (active). Besides, in test [16], the Potency was 5.5 µM (active). Also, the Potency entry in test [8], in test [14] and in [15] was “inactive” throughout.

Consider `Cc1ccc([N+](=O)[O-])cc1N`, for which the Potency result in test [1], in test [2], in test [3], in test [4], in test [5] and in test [6] was “inactive” in each case. In addition, the Potency entry in test [7], in [8], in test [9], in [10], in test [11] and in test [12] was “inactive” throughout. Further, the Potency entry in test [13], in test [14], in [15] and in test [16] was “inactive” throughout.

Regarding `CN1CCCC1=O`, the Potency entry in test [1], in [2], in test [3], in test [4], in test [5] and in test [6] was “inactive” throughout. The Potency result in test [7], in [8], in test [9], in [17], in test [10] and in test [11] was “inactive” throughout. The Potency result in [12], in test [13] and in test [16] was “inactive” in each case.

For `COc1ccccc1[N+](=O)[O-]`, the Potency entry in [1], in [3], in [5], in test [6], in test [7] and in [8] was “inactive” in each case. Moreover, the Potency entry in test [10], in [11], in test [12] and in [16] was “inactive” each time.

In the case of `C[Si](C)(C)N[Si](C)(C)C`, the Potency result in test [1], in test [2], in test [3], in [5], in test [6] and in test [7] was “inactive” each time. For the same molecule, the Potency entry in test [8], in [9], in test [10], in [11], in [12] and in [13] was “inactive” throughout. For the same molecule, the Potency entry in test [14], in test [15] and in test [16] was “inactive” each time.
